In PubChem BioAssay (NCATS):
Results filed as inconclusive are left out. The source made the active and inactive calls. Unless noted, calls come from the whole dose curve; as a rule, active = well fitted curve in the direction sought with a large enough effect; inconclusive = small, poorly fitted or top-dose-only effect, or another doubt; inactive = no such curve, though single readings can be large; an effect the other way counts as inactive or inconclusive.

What was measured:
[1] = biological target: Lysosomal acid glucosylceramidase (Homo sapiens) (UniProt P04062); assay: Glucocerebrosidase-p2 (AID 348; in the data active = potency below about 10 µM; note: potency is the fitted concentration of half-maximal effect); settings: purified GBA, blue fluorogenic substrate, 40 min
Sequence of Lysosomal acid glucosylceramidase (Homo sapiens) (P04062 whole entry, looked up): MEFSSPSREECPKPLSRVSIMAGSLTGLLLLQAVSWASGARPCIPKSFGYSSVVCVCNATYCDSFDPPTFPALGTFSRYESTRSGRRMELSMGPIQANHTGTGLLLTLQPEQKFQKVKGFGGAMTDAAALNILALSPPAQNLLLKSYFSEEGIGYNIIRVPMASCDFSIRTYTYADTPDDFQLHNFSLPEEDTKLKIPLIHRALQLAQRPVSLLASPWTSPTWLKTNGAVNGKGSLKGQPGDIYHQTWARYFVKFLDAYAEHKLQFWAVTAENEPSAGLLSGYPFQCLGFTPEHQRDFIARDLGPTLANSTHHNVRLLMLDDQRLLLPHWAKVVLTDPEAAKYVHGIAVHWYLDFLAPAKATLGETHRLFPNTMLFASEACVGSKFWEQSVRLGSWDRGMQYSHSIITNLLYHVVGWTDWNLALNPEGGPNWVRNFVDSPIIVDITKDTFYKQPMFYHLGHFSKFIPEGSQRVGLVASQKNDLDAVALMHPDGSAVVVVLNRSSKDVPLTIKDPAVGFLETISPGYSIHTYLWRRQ
Method in brief: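 Compounds titrated from 0.6 nM upwards against 0.2 nM enzyme in pH 5.9 citric acid/KH2PO4, taurocholate, tween-20; blue fluorogenic substrate 80 uM, 40 min room temperature, stopped and read Ex 365/Em 440 for AC50.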

[2] = biological target: Cytochrome P450 1A2 (Homo sapiens) (UniProt P05177); assay: p450-cyp1a2 (AID 410; calls by dose curve; note: potency is the fitted concentration of half-maximal effect); settings: recombinant CYP1A2, luciferin-ME demethylation, luminescence; series mostly up to 57 µM
Method in brief: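 Human CYP1A2 (20nM) demethylated Luciferin-ME at its Km (100uM) in 100mM KPO4. After 10 min compound preincubation, NADPH regeneration ran the reaction 60 min at room temperature. Luciferin was read by luminescence, normalized to 57 uM furafylline.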

[3] = biological target: Glucocorticoid receptor (Homo sapiens) (UniProt P04150); assay: GR-GFP Redistribution (AID 450;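 active = compounds whose dose series gives a full or clear partial fitted curve of increased nuclear translocation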; note: potency is the fitted concentration of half-maximal effect); settings: U2OS GR-GFP nuclear translocation, laser cytometry, 2 h
Sequence of Glucocorticoid receptor (Homo sapiens) (P04150 whole entry, looked up, the tested form may be a part): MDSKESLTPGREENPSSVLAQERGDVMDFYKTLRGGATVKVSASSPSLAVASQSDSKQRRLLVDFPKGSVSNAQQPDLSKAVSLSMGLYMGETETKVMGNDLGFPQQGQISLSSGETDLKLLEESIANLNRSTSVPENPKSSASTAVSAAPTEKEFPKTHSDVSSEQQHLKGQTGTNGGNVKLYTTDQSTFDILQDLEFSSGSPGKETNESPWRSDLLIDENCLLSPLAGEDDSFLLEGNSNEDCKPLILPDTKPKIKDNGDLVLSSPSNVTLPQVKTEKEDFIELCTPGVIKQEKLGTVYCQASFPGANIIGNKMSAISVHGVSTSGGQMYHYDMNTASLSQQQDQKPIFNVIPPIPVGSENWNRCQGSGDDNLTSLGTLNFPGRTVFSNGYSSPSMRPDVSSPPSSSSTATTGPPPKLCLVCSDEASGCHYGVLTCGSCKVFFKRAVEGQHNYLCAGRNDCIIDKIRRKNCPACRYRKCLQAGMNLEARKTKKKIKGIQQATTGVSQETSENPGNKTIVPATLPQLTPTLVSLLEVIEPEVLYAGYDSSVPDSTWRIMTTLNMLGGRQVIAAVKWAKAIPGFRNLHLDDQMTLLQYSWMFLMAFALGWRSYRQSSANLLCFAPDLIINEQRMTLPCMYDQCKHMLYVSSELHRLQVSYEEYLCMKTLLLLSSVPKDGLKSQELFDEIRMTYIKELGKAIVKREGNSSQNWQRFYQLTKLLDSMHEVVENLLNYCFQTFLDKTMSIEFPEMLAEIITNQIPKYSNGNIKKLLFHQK

[4] = biological target: Glucocorticoid receptor (Homo sapiens) (UniProt P04150); assay: GR-EFC Redistribution (AID 451; calls by dose curve; note: potency is the fitted concentration of half-maximal effect); settings: CHO-K1 GR-EFC translocation, beta-gal luminescence, 2 h
Method in brief: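 CHO-K1 cells expressing nuclear EA and GR-ED fragments of b-gal; compounds titrated up to 46 uM final, 2 h at 37 C. GR nuclear translocation read as complemented b-gal luminescence after 1 h RT detection.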

[5] = biological target: Mitogen-activated protein kinase 10 (Mus musculus) (UniProt Q61831); assay: JNK3 AlphaScreen Assay (AID 530; active = well fitted curve in either direction with a large enough effect, not every such curve was filed as active;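 note: kinase came from lysate of stimulated human HepG2 cells; signal reports phosphorylation of biotinylated GST-cJun 1-79 at Ser73 with 10 µM ATP; % is set by controls: 0 for no effect and ±100 for the full control effect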); settings: JNK3 lysate, c-Jun phosphorylation; series mostly up to 57.1 µM
Method in brief: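 qHTS format: compounds tested as titrations against IL-1beta/TNF-alpha-activated HepG2 lysate JNK3 with biotin-GST-cJun substrate and 10 uM ATP at room temperature. Loss of anti-phospho-cJun AlphaScreen signal indicates inhibition.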

[6] = biological target: 3',5'-cyclic-AMP phosphodiesterase 4B (Homo sapiens) (UniProt Q07343); assay: qHTS Assay for Inhibitors of PDE-IV (AID 607; active = well fitted activation curve with a large enough effect in the main read-out, with a control signal flat, not every such curve was filed as active; note: % of control where 0% means no effect); settings: HEK293 ACTOne CNG channel cells, membrane potential fluorescence; series mostly up to 22.9 µM
Sequence of 3',5'-cyclic-AMP phosphodiesterase 4B (Homo sapiens) (Q07343 whole entry, looked up): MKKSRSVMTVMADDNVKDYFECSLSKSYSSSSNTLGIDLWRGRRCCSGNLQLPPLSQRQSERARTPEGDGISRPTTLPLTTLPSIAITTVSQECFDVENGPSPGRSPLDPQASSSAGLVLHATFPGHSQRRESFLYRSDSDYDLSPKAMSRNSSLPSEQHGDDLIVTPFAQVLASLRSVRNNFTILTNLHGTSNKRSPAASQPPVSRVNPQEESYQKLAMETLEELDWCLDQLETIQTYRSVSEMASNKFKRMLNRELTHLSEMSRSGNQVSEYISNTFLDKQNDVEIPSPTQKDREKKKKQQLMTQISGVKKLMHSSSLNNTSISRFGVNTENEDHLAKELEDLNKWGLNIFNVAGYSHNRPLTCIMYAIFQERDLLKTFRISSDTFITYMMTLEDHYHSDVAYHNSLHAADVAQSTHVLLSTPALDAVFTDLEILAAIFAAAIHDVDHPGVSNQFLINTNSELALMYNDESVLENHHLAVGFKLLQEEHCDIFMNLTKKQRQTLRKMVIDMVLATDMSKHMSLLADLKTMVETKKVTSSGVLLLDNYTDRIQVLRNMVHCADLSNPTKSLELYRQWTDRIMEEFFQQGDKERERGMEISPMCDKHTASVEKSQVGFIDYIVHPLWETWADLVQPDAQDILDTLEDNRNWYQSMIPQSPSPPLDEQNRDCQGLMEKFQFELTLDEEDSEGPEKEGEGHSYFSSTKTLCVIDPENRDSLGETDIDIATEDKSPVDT
Method in brief: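 The readout is membrane depolarisation from a cAMP-sensing CNG channel, detected with a potential dye at ex 535/em 590. Cells were HEK293-derived (endogenous PDE-IV) at 1000 cells/well, titrated up to 22.9 uM final.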

[7] = biological target: Cytochrome P450 2C9 (Homo sapiens) (UniProt P11712); assay: qHTS Assay for Inhibitors and Substrates of Cytochrome P450 2C9 (AID 883); settings: recombinant CYP2C9, luciferin-H luminescence, 60 min; series mostly up to 57.1 µM; note: potency is the fitted concentration of half-maximal effect; nearly all actives have a fitted effect of over 60% in size
Sequence of Cytochrome P450 2C9 (Homo sapiens) (P11712 whole entry, looked up): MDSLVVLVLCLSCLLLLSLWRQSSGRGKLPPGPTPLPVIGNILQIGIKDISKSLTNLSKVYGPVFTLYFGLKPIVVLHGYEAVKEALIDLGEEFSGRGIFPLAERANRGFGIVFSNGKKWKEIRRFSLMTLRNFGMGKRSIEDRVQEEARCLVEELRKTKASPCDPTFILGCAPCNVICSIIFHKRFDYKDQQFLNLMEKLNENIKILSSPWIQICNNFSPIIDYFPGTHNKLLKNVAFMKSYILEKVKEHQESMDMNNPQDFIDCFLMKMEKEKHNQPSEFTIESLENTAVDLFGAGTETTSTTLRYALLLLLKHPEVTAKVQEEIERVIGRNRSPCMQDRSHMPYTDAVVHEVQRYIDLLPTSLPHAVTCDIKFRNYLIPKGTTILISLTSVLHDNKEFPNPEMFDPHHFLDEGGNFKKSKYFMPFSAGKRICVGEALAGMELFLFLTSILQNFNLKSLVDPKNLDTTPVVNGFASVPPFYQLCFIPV
Method in brief: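 Signal: luciferase luminescence reporting luciferin produced by CYP2C9. Conditions: 10nM enzyme, Luciferin-H 100uM at KM, 25mM KPO4, 37C, 60 min NADPH-driven reaction. Reference: 57uM sulphaphenazole as 100% inhibition.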

[8] = biological target: Cytochrome P450 3A4 (Homo sapiens) (UniProt P08684); assay: qHTS Assay for Inhibitors and Substrates of Cytochrome P450 3A4 (AID 884); settings: recombinant CYP3A4, Luciferin-PPXE luminescence; series mostly up to 57.1 µM; note: potency is the fitted concentration of half-maximal effect; nearly all actives have a fitted effect of over 50% in size
Sequence of Cytochrome P450 3A4 (Homo sapiens) (P08684 whole entry, looked up): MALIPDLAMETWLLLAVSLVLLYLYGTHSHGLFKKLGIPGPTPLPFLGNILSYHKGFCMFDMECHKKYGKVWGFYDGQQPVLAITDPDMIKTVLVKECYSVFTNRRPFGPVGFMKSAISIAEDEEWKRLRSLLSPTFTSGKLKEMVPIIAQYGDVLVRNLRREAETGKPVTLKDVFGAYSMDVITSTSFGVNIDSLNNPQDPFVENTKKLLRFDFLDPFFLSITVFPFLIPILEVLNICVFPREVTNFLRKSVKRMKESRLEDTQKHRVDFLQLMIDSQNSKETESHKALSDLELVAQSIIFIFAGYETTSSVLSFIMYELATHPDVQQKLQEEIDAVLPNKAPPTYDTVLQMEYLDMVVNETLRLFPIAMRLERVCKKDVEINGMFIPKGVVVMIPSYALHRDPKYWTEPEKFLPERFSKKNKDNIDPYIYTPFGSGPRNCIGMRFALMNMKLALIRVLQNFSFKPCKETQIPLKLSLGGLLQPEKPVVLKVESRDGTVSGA
Method in brief: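 20 nM human CYP3A4 with 25 uM Luciferin-PPXE (at KM) in 200 mM KPO4, preincubated 10 min with compound; NADPH regeneration started a 60 min RT reaction. Luciferin detected by luminescence, normalized to 57 uM ketoconazole as full inhibition.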

[9] = biological target: Cytochrome P450 3A4 (Homo sapiens) (UniProt P08684); assay: qHTS Assay for Activators of Cytochrome P450 3A4 (AID 885); settings: recombinant CYP3A4, Luciferin-PPXE luminescence, 60 min; series mostly up to 57.1 µM; note: nearly all actives have a fitted effect of over 65% in size
Method in brief: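 Steps: enzyme/substrate mix dispensed; compound added, 10 min RT; NADPH regeneration solution added, 60 min RT; luciferin detection buffer stops reaction; 20 min later luminescence measured.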

[10] = biological target: Cytochrome P450 2D6 (Homo sapiens) (UniProt P10635); assay: qHTS Assay for Inhibitors and Substrates of Cytochrome P450 2D6 (AID 891); settings: recombinant CYP2D6, luciferin-ME EGE luminescence; series mostly up to 57.1 µM; note: potency is the fitted concentration of half-maximal effect; nearly all actives have a fitted effect of over 60% in size
Method in brief: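 Human CYP2D6 (5 nM) with 30 uM Luciferin-ME EGE (at Km) in 100 mM KPO4, compound preincubated 10 min, then NADPH regeneration system for 60 min at room temperature. Luciferin read by luminescence; normalized to 1.43 uM quinidine.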

[11] = biological target: Cytochrome P450 2C19 (Homo sapiens) (UniProt P33261); assay: qHTS Assay for Inhibitors and Substrates of Cytochrome P450 2C19 (AID 899); settings: recombinant CYP2C19, luciferin-H EGE luminescence; series mostly up to 57.1 µM; note: potency is the fitted concentration of half-maximal effect; nearly all actives have a fitted effect of over 60% in size
Method in brief: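 Signal comes from luciferase acting on luciferin released by CYP2C19-mediated hydroxylation of Luciferin-H EGE, 10uM (KM). Assay mix: 5nM enzyme, 50mM KPO4; 60 min at 37C with NADPH regeneration. Data normalized against 57uM ketoconazole.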

[12] = biological target: Rap guanine nucleotide exchange factor 3 (Homo sapiens) (UniProt O95398); assay: Confirmatory qHTS for agonist of cAMP-regulated guanine nucleotide exchange factor 3 (EPAC1) (AID 1645881); settings: EPAC1 Rap1B BODIPY-GDP exchange fluorescence; series mostly up to 154 µM;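 note: EPAC1 catalysed release of BODIPY-GDP from Rap1B seen as fluorescence loss; 100% = effect of cAMP agonist control; nearly all actives have a fitted effect of over 75% in size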
Sequence of Rap guanine nucleotide exchange factor 3 (Homo sapiens) (O95398 whole entry, looked up): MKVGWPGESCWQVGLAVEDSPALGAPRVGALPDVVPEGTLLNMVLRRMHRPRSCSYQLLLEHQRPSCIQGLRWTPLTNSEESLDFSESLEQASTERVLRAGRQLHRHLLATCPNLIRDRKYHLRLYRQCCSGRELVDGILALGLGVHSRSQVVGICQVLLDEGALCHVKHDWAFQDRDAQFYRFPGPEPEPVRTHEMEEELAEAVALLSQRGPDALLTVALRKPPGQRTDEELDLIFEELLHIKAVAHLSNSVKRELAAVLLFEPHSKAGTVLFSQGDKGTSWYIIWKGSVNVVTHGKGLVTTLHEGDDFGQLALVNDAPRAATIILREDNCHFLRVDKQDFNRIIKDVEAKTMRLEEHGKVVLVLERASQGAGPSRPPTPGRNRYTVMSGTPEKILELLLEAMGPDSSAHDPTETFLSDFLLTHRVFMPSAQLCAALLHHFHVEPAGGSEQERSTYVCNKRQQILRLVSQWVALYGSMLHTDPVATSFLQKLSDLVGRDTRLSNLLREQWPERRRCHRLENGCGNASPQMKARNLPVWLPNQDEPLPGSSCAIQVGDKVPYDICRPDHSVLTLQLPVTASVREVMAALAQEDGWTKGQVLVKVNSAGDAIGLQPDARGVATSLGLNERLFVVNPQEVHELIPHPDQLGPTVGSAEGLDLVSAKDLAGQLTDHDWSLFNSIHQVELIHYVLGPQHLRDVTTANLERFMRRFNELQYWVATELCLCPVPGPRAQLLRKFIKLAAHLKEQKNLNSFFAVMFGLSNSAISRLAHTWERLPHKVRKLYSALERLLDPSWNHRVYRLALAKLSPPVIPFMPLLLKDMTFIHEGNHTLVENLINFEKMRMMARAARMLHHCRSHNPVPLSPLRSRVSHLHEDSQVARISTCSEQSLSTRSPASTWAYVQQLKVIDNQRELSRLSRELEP

[13] = biological target: Rap guanine nucleotide exchange factor 4 (Homo sapiens) (UniProt Q8WZA2); assay: Confirmatory qHTS for agonist of cAMP-regulated guanine nucleotide exchange factor 4 (EPAC2) (AID 1645884); settings: EPAC2 GEF activity, Rap1B-BODIPY-GDP fluorescence; series mostly up to 154 µM;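 note: nucleotide exchange releases bodipy-GDP from Rap1 and this lowers its fluorescence; % is set by controls: 0 for no effect and ±100 for the full control effect; nearly all actives have a fitted effect of over 65% in size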
Sequence of Rap guanine nucleotide exchange factor 4 (Homo sapiens) (Q8WZA2 whole entry, looked up): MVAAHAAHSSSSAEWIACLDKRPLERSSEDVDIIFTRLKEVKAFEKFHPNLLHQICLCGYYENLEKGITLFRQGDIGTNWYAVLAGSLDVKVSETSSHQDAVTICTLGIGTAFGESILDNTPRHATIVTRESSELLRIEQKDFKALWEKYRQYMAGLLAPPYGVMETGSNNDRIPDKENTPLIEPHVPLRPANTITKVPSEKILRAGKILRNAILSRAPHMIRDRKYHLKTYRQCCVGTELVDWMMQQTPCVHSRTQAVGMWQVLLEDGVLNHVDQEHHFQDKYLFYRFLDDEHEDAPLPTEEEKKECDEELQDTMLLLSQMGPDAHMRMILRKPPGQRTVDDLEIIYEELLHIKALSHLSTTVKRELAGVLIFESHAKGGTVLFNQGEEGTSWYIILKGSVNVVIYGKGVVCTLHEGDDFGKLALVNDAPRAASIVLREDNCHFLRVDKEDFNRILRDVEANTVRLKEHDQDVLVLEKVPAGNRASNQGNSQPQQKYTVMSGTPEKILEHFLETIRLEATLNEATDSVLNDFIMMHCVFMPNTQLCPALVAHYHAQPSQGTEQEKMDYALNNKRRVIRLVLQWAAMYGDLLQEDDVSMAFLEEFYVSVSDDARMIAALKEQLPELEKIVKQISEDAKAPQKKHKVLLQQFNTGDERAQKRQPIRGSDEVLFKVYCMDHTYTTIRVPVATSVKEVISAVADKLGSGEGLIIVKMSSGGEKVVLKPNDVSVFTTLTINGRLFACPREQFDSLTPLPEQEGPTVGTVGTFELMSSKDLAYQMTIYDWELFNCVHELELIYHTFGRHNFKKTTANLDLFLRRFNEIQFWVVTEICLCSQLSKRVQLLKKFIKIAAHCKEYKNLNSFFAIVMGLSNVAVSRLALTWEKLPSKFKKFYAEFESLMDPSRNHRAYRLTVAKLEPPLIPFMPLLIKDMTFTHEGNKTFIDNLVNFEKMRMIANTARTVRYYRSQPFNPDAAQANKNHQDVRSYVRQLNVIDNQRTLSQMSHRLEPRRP

[14] = biological target: Rap guanine nucleotide exchange factor 4 (Homo sapiens) (UniProt Q8WZA2); assay: Confirmatory qHTS for antagonist of cAMP-regulated guanine nucleotide exchange factor 4 (EPAC2) (AID 1645885); settings: EPAC2 Rap1B-BODIPY-GDP exchange fluorescence, biochemical; series mostly up to 12.7 µM; note: nearly all actives have a fitted effect of over 25% in size; note: potency is the fitted concentration of half-maximal effect; for activity change, negative = inhibition: % is set by controls: 0 for no effect and ±100 for the full control effect
[15] = biological target: Rap guanine nucleotide exchange factor 3 (Homo sapiens) (UniProt O95398); assay: Counterscreen qHTS for antagonist of cAMP-regulated guanine nucleotide exchange factor 3 (EPAC1) (AID 1645888); settings: Rap1B-BODIPY-GDP nucleotide exchange, fluorescence; series mostly up to 154 µM;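 note: fluorescence loss as bound BODIPY-GDP is released from Rap1B; % of control where 0% means no effect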
Method in brief: (§1)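 Rap1B–BODIPY-GDP (250 nM) with 50 uM GDP; compounds pin-transferred to 9.74 nM–152 uM final (activator) or from 7.32 nM upwards (inhibitor). Fluorescence Ex/Em 480/540 nm read at 5 and 30 min, then after adding cAMP or buffer, at room temperature.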

[16] = biological target: Rap guanine nucleotide exchange factor 3 (Homo sapiens) (UniProt O95398); assay: Counterscreen qHTS for agonist of cAMP-regulated guanine nucleotide exchange factor 3 (EPAC1) (AID 1645889); settings: EPAC1 Rap1B-BODIPY-GDP exchange, fluorescence; series mostly up to 154 µM; note: % of control where 0% means no effect; nearly all actives have a fitted effect of over 40% in size
Method in brief: as §1

[17] = biological target: Tyrosyl-DNA phosphodiesterase 1 (Homo sapiens) (UniProt Q9NUW8); assay: Confirmation Assay for Inhibitors of Tyrosyl-DNA Phosphodiesterase (TDP1) (AID 489007); settings: recombinant human TDP1 enzymatic activity, dose-response; note: potency is the fitted concentration of half-maximal effect; nearly all actives have a fitted effect of over 40% in size
Method in brief: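 Recombinant E. coli-expressed Tdp1 (1 nM final) was preincubated with compounds 15 min at room temperature, then reacted 5 min with 15 nM 5'-biotin/3'-phosphotyrosine-FITC DNA substrate; cleavage read as loss of AlphaScreen signal (10 ug/ml beads, 10 min).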

O=C1C=C(NCCc2cc(Br)c(O)c(Br)c2)C(=O)c2ncccc21
active: Potency [2] 3.16 µM | Potency [7] 1.58 µM | Potency [8] 3.16 µM | Potency [10] 1.58 µM | Potency [11] 0.501 µM
inactive: Potency [1] > 11.4 µM | Potency [3] > 46 µM | Potency [4] > 9.22 µM | activity change, negative = inhibition [5] 0.257% [at 11.4 µM] | Potency [6] | activity change, positive = activation [9] -62.8% [at 11.4 µM] | Potency [12] | activation [13] 5.19% [at 17.1 µM, percent relative to cAMP agonist control] | Potency [14] | activity change, negative = inhibition [15] -20.2% [at 30.8 µM]

CCc1ccc(OCC2c3cc(OC)c(OC)cc3CCN2C(C)=O)cc1 (stereo not given)
active: Potency [14] 42.6 µM
inactive: Potency [12] | Potency [13] | Potency [15] | Potency [16]

COc1cc(CN(C)CC2CCCN(CCc3ccccc3F)C2)cc(Cl)c1OC (stereo not given)
inactive: Potency [12] | Potency [13] | Potency [14] | Potency [15] | Potency [16]

CC(C)CCNc1c(-c2cccs2)nc2ccccn12
inactive: Potency [12] | Potency [13] | Potency [14] | Potency [15] | Potency [16]

CCc1ccc(-n2c(CCC(=O)O)ccc2-c2cccs2)cc1
inactive: Potency [12] | Potency [13] | Potency [14] | Potency [15] | Potency [16]

COc1ccc(C(CC(=O)N2CCCC2)c2c(OC)cc(OC)c3c(-c4ccccc4)cc(=O)oc23)cc1 (stereo not given)
active: Potency [17] 2.24 µM
inactive: Potency [12] | Potency [13] | Potency [14] | Potency [15]

Cc1cc(C)n2nc(C(=O)N/N=C/c3c4ccccc4cc4ccccc34)nc2n1
inactive: Potency [12] | activation [13] 2.45% [at 17.1 µM, percent relative to cAMP agonist control] | Potency [14] | activity change, negative = inhibition [15] 4.99% [at 30.8 µM] | activation [16] 34.9% [at 30.8 µM]

O=C(CCC(=O)N1CCSc2ccccc21)NCc1cccc(Br)c1
inactive: Potency [12] | activation [13] 9.98% [at 17.1 µM, percent relative to cAMP agonist control] | Potency [14] | activity change, negative = inhibition [15] 0.997% [at 30.8 µM] | activation [16] 10% [at 30.8 µM]
